Assay outcomes: PubChem BioAssay, National Center for Advancing Translational Sciences (NCATS)
Rows were chosen to be rich in hits. Some 4% of all compounds tested hit in one or more screens of this group.
TRHR agonist – qHTS for Small Molecule Agonists and Allosteric Enhancers of Human TRH Receptor: Primary Screen for Agonists | Thyrotropin-releasing hormone receptor (Homo sapiens), P34981 | TRHR cells, calcium flux fluo-8, FDSS agonist mode | activation, % at 2 µM | actives 0.18% (n = 360,000)
Target sequence (P34981 whole entry, looked up): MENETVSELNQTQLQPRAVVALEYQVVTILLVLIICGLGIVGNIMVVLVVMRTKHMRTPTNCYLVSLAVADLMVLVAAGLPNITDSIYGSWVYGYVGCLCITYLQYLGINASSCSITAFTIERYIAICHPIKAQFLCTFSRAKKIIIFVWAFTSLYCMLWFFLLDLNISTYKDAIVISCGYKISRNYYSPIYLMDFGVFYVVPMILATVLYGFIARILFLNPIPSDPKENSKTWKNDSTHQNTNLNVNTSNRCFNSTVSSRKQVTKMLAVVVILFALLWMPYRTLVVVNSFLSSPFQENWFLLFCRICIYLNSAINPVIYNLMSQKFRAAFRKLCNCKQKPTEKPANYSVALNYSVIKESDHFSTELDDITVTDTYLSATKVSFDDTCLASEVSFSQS
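In this calcium-flux screen, cells bearing human TRHR are dye-loaded with fluo-8, baselined for 10 cycles, then exposed to library compounds; positive kinetic calcium responses during the agonist phase mark hits, with TRH as control.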
D1 PAM – Potentiators of Human D1 Dopamine Receptor: qHTS; actives 0.036% (n = 360,000); HEK293 TREx D1 cells, calcium flux, dopamine EC20 potentiation; potentiation, % at 10 µM; in the data active = potentiation above about 30%
D1 antag – Antagonist of Human D 1 Dopamine Receptor: qHTS. HEK293 TREx D1 cells, calcium flux, dopamine EC80; stronger effect = lower value. activity change, negative = inhibition, % at 10 µM. actives 3.2% (n = 360,000); in the data active = activity change below about -30%
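Using tetracycline-induced force-coupled D1 Hek293 cells and a calcium dye, signals were followed for 180 s after compound, then for 180 s after EC80 dopamine, to detect inhibitors.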
D1 ag – Allosteric Agonists of the Human D1 Dopamine Receptor: qHTS; D(1A) dopamine receptor (Homo sapiens), P21728; HEK293 T-REx D1 cells, calcium flux, agonist mode; activation, % at 2 µM; actives 1% (n = 360,000)
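Inducible HEK293 T-REx D1 cells, force-coupled to calcium signalling, were plated at 4000 cells/well with tetracycline and held overnight at 30 C. After no-wash calcium dye loading, compound-evoked calcium rise over 180 s flagged agonists.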
TRHR enhancer – qHTS for Small Molecule Agonists and Allosteric Enhancers of Human TRH Receptor: Primary Screen for Enhancers. Thyrotropin-releasing hormone receptor (Homo sapiens), P34981. actives 0.66% (n = 360,000). TRHR cells, fluo-8 calcium fluorescence, EC20 TRH enhancement. enhancement, % at 2 µM. AID 493056, 2011; in the data active = enhancement above about 30%
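Enhancer read-out: after compound pinning and an initial kinetic agonist-mode read, an EC20 of TRH (10 nM final) was injected and fluo-8 calcium signal (Ex 480/Em 530) followed at 1 s/cycle for 100 cycles in TRHR-expressing cells.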
Glioma ERSR ind – qHTS for Inducers of the Endoplasmic Reticulum Stress Response (ERSR) in Human Glioma: qHTS | U87-MG GRP78 promoter luciferase reporter, 16 h | actives 0.02% (n = 420,000) | Potency, µM, hits mostly activators; active = well fitted activation curve with a large enough effect; note: series mostly up to about 76 µM; nearly all actives have a fitted effect of over 35% in size
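Stably transfected U87-MG human glioma cells carrying a GRP78-based luminescent sensor were seeded at 1000 cells/well, pin-dosed with compounds and incubated 16 h. Luciferase reagent was then added, and end-point luminescence was read after 10 min at room temperature.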
Each line names hits and unclear results; the compound was inactive in the other large screens; ! = a repeat was not active. Cut-off read from the data, not from the text of the source, unless noted: active = activation above about 30%; inactive = the rest.

COc1cccc(CN(C)C(=O)C23CC4CC(CC(C4)C2)C3)c1	D1 antag -34.3
Cc1nnc(NC(=O)c2ccco2)s1	D1 antag -52
Cc1cccc(NC(=O)NC2CCCc3ccccc32)c1 (stereo unspecified)	D1 antag -43.6
CCN(CC)CCCNC(=O)Cn1cnc2ccc(S(=O)(=O)N3CCC(C)CC3)cc2c1=O	D1 antag -38.8
O=C(O)c1ccc(NC(=S)N2CCCCC2)cc1	D1 antag -73
CCOC(=O)c1cc2c(ccn2C)n1CC(=O)N1CCN(c2cccc(C(F)(F)F)c2)CC1	D1 antag -38
CCCc1cc(Nc2cccc(OCC)c2)n2ncnc2n1	none
Cc1c(/C=N/NC(=O)c2cccs2)c2ccccc2n1Cc1ccccc1Cl	D1 antag -99.4
CC(=O)c1cccc(CN2CCCC(C(=O)Nc3ccc(-c4ccco4)cc3)C2)c1 (stereo unspecified)	D1 antag -46
COc1ccc(OC)c(/C=C2\NC(=O)NC2=O)c1	none
CC1(C)CC(C(N)=S)CCO1 (stereo unspecified)	D1 antag -37
CCS(=O)(=O)c1nc(S(=O)(=O)c2ccc(C)cc2)c(N2CCC(C)CC2)s1	D1 antag -36
CCC(C)C(NC(=O)OC(C)(C)C)C(=O)NC1COC2CC(n3ccc(NC(C)=O)nc3=O)OC12 (stereo unspecified)	none (no result: TRHR agonist, D1 PAM, D1 antag, D1 ag, TRHR enhancer)
CCc1ccc(N2CCn3c2nc2c3c(=O)n(C/C=C/c3ccccc3)c(=O)n2C)cc1	none
COc1ccc2[nH]c(=O)c(CN(Cc3cccs3)Cc3nnnn3C(C)(C)C)cc2c1	none
CCOC(=O)C1CCCN(C(=O)CCCn2nnnc2CN2CCOCC2)C1 (stereo unspecified)	none
Cc1[nH]n(-c2ccccc2)c(=O)c1N=Nc1ccccc1O	D1 ag 32, Glioma ERSR ind inconclusive
COc1ccccc1OCc1ccc(C(=O)Nc2ccc(Cl)cn2)o1	D1 antag -35.7
CCN(CC)c1ccc(/C=C/c2cc(-c3ccccc3)c3ccccc3n2)cc1	TRHR agonist 89, D1 antag -57, D1 ag 325
O=[N+]([O-])c1nc2ccccc2[nH]1	none (no result: TRHR agonist, D1 PAM, D1 antag, D1 ag, TRHR enhancer)
Nc1ccc2nc3c(=O)n(C4CCCCC4)c(=O)[nH]c3nc2c1	TRHR agonist 128, D1 ag 276
Cc1onc(-c2ccccc2Cl)c1C(=O)Nc1nnc(C2CCCCC2)s1	none (no result: TRHR agonist, D1 PAM, D1 antag, D1 ag, TRHR enhancer)
C[N+]1(CC(=O)c2ccc3c(c2)CCCC3)CCOCC1	none (no result: TRHR agonist, D1 PAM, D1 antag, D1 ag, TRHR enhancer)
CCS(=O)(=O)N1CCN(S(=O)(=O)c2ccccc2)CC1	none
COc1cc2c(cc1OC)C(c1ccccc1)N(C(=O)CCl)CC2 (stereo unspecified)	D1 antag -31.7
CC(OC(=O)c1ccc2c(=O)n3c(nc2c1)CCCCC3)C(=O)Nc1ccc(Cl)cn1 (stereo unspecified)	none
CCS(=O)(=O)N1CCN(c2ccccc2)CC1	TRHR enhancer 32
COc1ccc(C(C(=O)NC2CCCCC2)N(Cc2ccco2)C(=O)c2snc(C(N)=O)c2N)cc1 (stereo unspecified)	none
CCCCCCCCCCCC(=O)NC(C(=O)O)C(O)c1ccccc1 (stereo unspecified)	D1 ag 374
Cc1cc(C)n(S(=O)(=O)c2ccccc2[N+](=O)[O-])n1	D1 antag -56
CCC(NC(=S)NC1CCCCC1)c1ccc(C)cc1 (stereo unspecified)	D1 antag -59 (no result: Glioma ERSR ind)
CC/C(=C/c1ccccc1OC)c1cc(-c2ccccc2)cc2oc3ccccc3c12	none (no result: TRHR agonist, D1 PAM, D1 antag, D1 ag, TRHR enhancer)
COc1ccc(OC)c(NC(=O)c2nc(S(=O)(=O)Cc3ccc(F)cc3)ncc2Cl)c1	D1 antag -35
CCOc1ccc(CCNC(=O)COC(=O)c2ccc(S(C)(=O)=O)cc2)cc1OCC	none
O=C(Cn1cc(CN(Cc2ccccc2)Cc2ccccc2)nn1)Nc1cc(C(F)(F)F)ccc1Cl	none (no result: Glioma ERSR ind)
CC(Cc1cccs1)NC(=S)Nc1ccc(F)cc1 (stereo unspecified)	D1 antag -43.6
CCN(CC)CCN1C(=O)C(=O)/C(=C(/O)c2ccc3c(c2)CC(C)O3)C1c1ccc(OC)cc1 (stereo unspecified)	D1 antag -30.2
O=C(CCN1C(=O)c2cccc3cccc(c23)C1=O)N1CCN(Cc2ccc3c(c2)OCO3)CC1	D1 antag -30
CCC1CCCCN1C(=O)NC(=O)c1ccccc1 (stereo unspecified)	none
CCC(C)(C)C(=O)Nc1cc([N+](=O)[O-])ccc1Cl	none
O=C(O)C1CCN(c2ccc(Cl)nn2)CC1	none
NC(=O)c1c(NC(=O)CN2CCCC2)sc2c1CCCC2	none
O=C(NC1CCN(Cc2ccccc2)CC1)c1cccc(OC(F)F)c1	D1 antag -33
CNc1nc(-c2ccoc2)nc2ccccc12	none (no result: TRHR agonist, D1 PAM, D1 antag, D1 ag, TRHR enhancer)
Cc1cc(S(=O)(=O)NC2CCCCC2)c(C)s1	D1 antag -30.4
Cc1ccc(C2C=CC(C#N)=CN2Cc2ccccc2)cc1 (stereo unspecified)	none (no result: TRHR agonist, D1 PAM, D1 antag, D1 ag, TRHR enhancer)
Nc1nc(-c2ccc(-c3ccccc3)cc2)cs1	D1 antag -47
COc1cccc(NC2=NCCCCC2)c1	none
NC(=O)c1cc2cc(Cl)ccc2oc1=Nc1cccc(C(F)(F)F)c1	D1 antag -32.7
COc1ccc(CN2CCOc3ccc(CN4CCCCC4CO)cc3C2)c(OC)c1 (stereo unspecified)	none (no result: TRHR agonist, D1 PAM, D1 antag, D1 ag, TRHR enhancer)
COc1ccc(NC(=O)c2ccc(COc3ccccc3Br)o2)cc1OC	D1 antag -36.6
CC(=O)n1c(-c2ccccc2)c(CO)c2ccccc21	none
CCSc1nnc(-c2sc3nnc(-c4ccccc4)c(-c4ccccc4)c3c2N)o1	TRHR agonist 64, D1 ag 109
COc1ccccc1C(CNC(=O)CNC(=O)c1ccccc1Cl)N1CCCC1 (stereo unspecified)	D1 antag -45
Cc1ccc(C(=O)NCCc2nnc3ccc(SCC(=O)N4CCCC4)nn23)cc1	none
